Assay outcomes deposited in PubChem by National Center for Advancing Translational Sciences (NCATS).
HCMV antiviral = qHTS Assay for inhibitors of the human cytomegalovirus (HCMV). HFF cells, HCMV-luciferase reporter, 72 h; active compounds read low. activity change, negative = inhibition, % at 57.5 µM. actives 4.5% (n = 410,000); in the data active = activity change below about -60%; inconclusive = no clear call, values can overlap the other calls; inactive = above about -39%; note: % is set by controls: 0 for no effect and ±100 for the full control effect
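Inhibition of viral replication was scored as loss of reporter luminescence in HFFs infected with HCMV-luciferase (MOI 1 PFU/cell) for 72 h; compounds tested at 2 doses, normalized to buffer and Salinomycin controls.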
LASV entry inh = qHTS for Inhibitors of binding or entry into cells for Lassa Virus; Lassa virus pseudotype entry inhibition, cell reporter; actives 1.2% (n = 300,000); Potency, µM (titrated, usually from 37.9 µM), inactives show at the highest dose activity change, negative = inhibition, hits mostly inhibitors; calls by dose curve; tested in HEK293 cells; note: potency is the fitted concentration of half-maximal effect; % is set by controls: 0 for no effect and ±100 for the full control effect; nearly all actives have a fitted effect of over 50% in size
HCV inh = qHTS Assay for Inhibitors of Hepatitis C Virus (HCV). Huh7.5.1 HCVcc-Cre infection, luciferase reporter, 44 h. Potency, µM (doses to about 41.8 µM), inactives show at the highest dose activity change, negative = inhibition, usual class: inhibitors. actives 3.4% (n = 340,000); note: potency is the fitted concentration of half-maximal effect; % is set by controls: 0 for no effect and ±100 for the full control effect
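Seed cells (1,000/well) for 4 h; treat with compound and infect with HCVcc-Cre, moi about 0.5. Incubate 44 h, then detect luciferase activity.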
Pf growth 96h = Primary qHTS for delayed death inhibitors of the malarial parasite plastid, 96 hour incubation | Potency, µM (highest dose often 28.7 µM), without a hit: top-dose activity change, negative = inhibition, usual class: inhibitors | AID 504834, 2011 | P. falciparum luciferase reporter growth, 96 h | actives 6.9% (n = 320,000); note: potency is the fitted concentration of half-maximal effect; % is set by controls: 0 for no effect and ±100 for the full control effect
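Delayed-death screen, second-generation endpoint: infected erythrocytes, 2% hematocrit, 0.05% parasitemia final; 96 hours at 37 C, 5% CO2; luciferase detection reagent; luminescence decrease equals reduced growth.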
MARV entry inh = qHTS for inhibitors of binding or entry into cells for Marburg Virus | Marburg virus pseudotyped entry inhibition, cell reporter | Potency, µM (titrated, usually from 37.8 µM), for the others: at the top dose activity change, negative = inhibition, actives largely listed as inhibitors | actives 1.8% (n = 300,000) | AID 540276, 2011; calls by dose curve; tested in HEK293 cells; note: potency is the fitted concentration of half-maximal effect; % is set by controls: 0 for no effect and ±100 for the full control effect
Pf growth 48h = Primary qHTS for delayed death inhibitors of the malarial parasite plastid, 48 hour incubation; P. falciparum luciferase growth in erythrocytes, 48 h; Potency, µM (titrated, usually from 28.7 µM), inactives show at the top dose activity change, negative = inhibition, most hits filed as inhibitors; actives 5.9% (n = 310,000); AID 504832, 2011; note: potency is the fitted concentration of half-maximal effect; % is set by controls: 0 for no effect and ±100 for the full control effect
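Growth was read as firefly luciferase luminescence after a 48 h, 37 C, 5% CO2 exposure of compounds to reporter-bearing P. falciparum cultures (0.1% parasitemia, 2% hematocrit final) in Albumax-supplemented RPMI 1640.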
HCV inh confirm = qHTS Assay for Inhibitors of Hepatitis C Virus (HCV): Confirmation Assay for Cherry-picked Compounds | shares compounds with HCV inh | HCVcc-Cre infectious virus cell assay, luciferase, inhibition | Potency, µM (doses to about 41.8 µM), without a hit: at the highest dose activity, negative = inhibition, usual class: inhibitors | actives 78% (n = 640) | AID 720575, 2013; note: potency is the fitted concentration of half-maximal effect; nearly all actives have a fitted effect of over 80% in size
HCV cytotox = qHTS Assay for Inhibitors of Hepatitis C Virus (HCV): Cytotoxicity Counterscreen for Cherry-picked Compounds. actives 22% (n = 640). HCV host cell line cytotoxicity counterscreen. AID 720576, 2013. shares compounds with HCV inh. Potency, µM (top dose mostly 41.8 µM), for inactives: at the highest dose activity change, negative = cytotoxicity, most hits filed as inhibitors;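 note: potency is the fitted concentration of half-maximal effect; 44 h compound exposure; % is set by controls: 0 for no effect and ±100 for the full control effect; nearly all actives have a fitted effect of over 55% in size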
The depositor's hits bear a star; ! = not confirmed by another sample; [ ] = another dose, or the depositor's remark. The list is not random: actives were taken first. Their share in the collection is about 14%. Unless noted, calls come from the whole dose curve; as a rule, active = well fitted curve in the direction sought with a large enough effect; inconclusive = small, poorly fitted or top-dose-only effect, or another doubt; inactive = no such curve, though single readings can be large; an effect the other way counts as inactive or inconclusive.

Screening CC(C)c1ccccc1NC(=O)Cn1c(-c2ccccc2Cl)nc2ccccc21 returned HCMV antiviral -8, LASV entry inh -1%, HCV inh 2.5µM*, Pf growth 96h -28%, MARV entry inh 4%, Pf growth 48h -9%, HCV inh confirm inconclusive and HCV cytotox 10%.
For NS(=O)(=O)c1ccc(NCc2ccccc2OCc2ccc(F)cc2)cc1 the results were HCMV antiviral inconclusive, LASV entry inh -29%, HCV inh -16%, Pf growth 96h 0%, MARV entry inh inconclusive and Pf growth 48h -9%.
Screening COc1ccc2oc(=O)c(-c3nnc(NCc4ccco4)s3)cc2c1 returned HCMV antiviral 43, LASV entry inh -28%, HCV inh 4.5µM*, Pf growth 96h 0%, MARV entry inh inconclusive, Pf growth 48h 55%, HCV inh confirm -20% and HCV cytotox inconclusive.
Screening Cc1ccc(N=Nc2cc(C)ccc2N)cc1 returned HCMV antiviral 0, HCV inh 3.2µM*, Pf growth 96h inactive, Pf growth 48h 232%, HCV inh confirm 3.1µM* and HCV cytotox inconclusive.
For C=C(C)Cc1c(C)c(C#N)c2nc3ccccc3n2c1N1CCCCC1 the results were HCMV antiviral inconclusive, LASV entry inh 4%, HCV inh inconclusive, Pf growth 96h inconclusive, MARV entry inh -17%, HCV inh confirm 14µM* and HCV cytotox 43%.
Screening COc1cc(C(=O)Nc2cccc(NC(=O)c3cccs3)c2)cc(OC)c1OC returned HCMV antiviral 33, HCV inh inconclusive, Pf growth 96h 40%, Pf growth 48h inconclusive, HCV inh confirm 13µM* and HCV cytotox 72%.
Screening COCCn1nnnc1C(c1ccccn1)N1CCN(c2cc(Cl)ccc2C)CC1 (stereo not given) returned HCMV antiviral 39, LASV entry inh -15%, HCV inh -7%, MARV entry inh inconclusive and Pf growth 48h inconclusive.
For COC(=O)C1=C(c2ccc(OC)c(OC)c2)C[C@@H]2CC[C@H]1N2C(=O)N1CCCC1 the results were HCMV antiviral -37, HCV inh 29%, Pf growth 96h 12% and Pf growth 48h -22%.
`O=C(C1CCCC1)N1CCC(CC2CC(c3cccc(Br)c3)=NO2)(C(=O)NCC2CCCCC2)CC1` (stereo not given) gave HCMV antiviral -8, HCV inh -9%, Pf growth 96h inconclusive and Pf growth 48h inconclusive.
`Cc1noc(/C=C/c2ccccc2F)c1S(=O)(=O)N1CCC(C(=O)N2CCN(C)CC2)CC1` gave HCMV antiviral -29, HCV inh 4µM*, Pf growth 96h -20%, Pf growth 48h -1%, HCV inh confirm 22µM* and HCV cytotox inconclusive.
For COc1ccc2c(c1)C(n1cccc1)C(=O)N2C (stereo not given) the results were HCMV antiviral 24.
`CCOc1ccc(C(C)=O)cc1COc1ccc(-n2cnnn2)cc1` gave HCMV antiviral -11, LASV entry inh -9%, HCV inh 2.8µM*, Pf growth 96h -4%, MARV entry inh 2%, Pf growth 48h -20%, HCV inh confirm 0.31µM* and HCV cytotox -22%.
Screening Cc1ccc(-n2c(-c3ccc(Br)cc3)c[n+]3c2CCc2ccc4cccnc4c2-3)cc1 returned HCMV antiviral -104*, LASV entry inh 6.5µM*, HCV inh 2.5µM*, Pf growth 96h 0.47µM*, MARV entry inh 2.3µM*!, Pf growth 48h 1.7µM*, HCV inh confirm 6.3µM* and HCV cytotox 14µM*.
For COc1ccc(CC(=O)Nc2cccc(-c3nnc(-c4ccc(C)cc4)o3)c2)cc1OC the results were HCMV antiviral -93*, LASV entry inh inconclusive, HCV inh 3.2µM*, Pf growth 96h -13%, MARV entry inh 9.2µM*, Pf growth 48h inconclusive, HCV inh confirm 6.3µM* and HCV cytotox -27%.
For CCC(C(=O)NCCc1cc(OC)ccc1OC)n1nc(C)c2c(C)n(-c3ccccc3)nc2c1=O (stereo not given) the results were HCMV antiviral -24 and LASV entry inh -6%[46.1 µM].
`COC(=O)c1sc(N)nc1CCNC(=O)OC(C)(C)C` gave HCMV antiviral 5.
CCOC(=O)C1CCN(S(=O)(=O)c2cccc3nonc23)CC1 was read as HCMV antiviral 3, LASV entry inh 1%, HCV inh -10%, Pf growth 96h 85%, MARV entry inh -5%[46.1 µM] and Pf growth 48h 7%.
Screening COc1ccc(C)cc1NCc1ccc([N+](=O)[O-])cc1 returned HCMV antiviral -15, LASV entry inh inconclusive, HCV inh inconclusive, Pf growth 96h inconclusive, MARV entry inh 2% and Pf growth 48h -27%.
Cc1ccccc1Nc1nc(-c2cccnc2)nc2ccccc12 was read as HCMV antiviral 10, HCV inh inconclusive, Pf growth 96h inconclusive and Pf growth 48h inconclusive.
`COc1ccccc1C(=O)Nc1nnc2n1CCS2` gave HCMV antiviral 52 and LASV entry inh 10%[46.1 µM].
For Nc1nc(F)nc2c1ncn2[C@@H]1O[C@H](CO)[C@@H](O)[C@H]1O the results were HCMV antiviral -96*, HCV inh 0.79µM*, Pf growth 96h inconclusive, Pf growth 48h -13%, HCV inh confirm 2µM* and HCV cytotox 6.3µM*.
Screening COc1ccc(/C=N/Nc2nc(-c3cccc(S(=O)(=O)N4CCCC4)c3)cs2)c(OC)c1 returned HCMV antiviral -65*, LASV entry inh inconclusive, HCV inh 4µM*, Pf growth 96h inconclusive, MARV entry inh inconclusive, Pf growth 48h 13µM*, HCV inh confirm 10µM* and HCV cytotox -41%.
`CCc1nn2cc(C(=O)c3ccccc3O)cnc2c1-c1ccc(F)cc1` gave HCMV antiviral 27, LASV entry inh -13%, HCV inh inconclusive, Pf growth 96h inconclusive, MARV entry inh -31%, Pf growth 48h inconclusive, HCV inh confirm 11µM* and HCV cytotox -10%.
COc1ccc(C2(C(=O)Nc3ccc(S(=O)(=O)Nc4nc(C)cc(C)n4)cc3)CCCC2)cc1OC was read as HCMV antiviral 4, LASV entry inh -14%, HCV inh 17%, Pf growth 96h 146%, MARV entry inh 3% and Pf growth 48h -16%.
